# High-throughput results (PubChem BioAssay)
# In the library only some 19% were active in any assay of this set; here they are far more common.
# DT40 TDP1 no CPT: qHTS for Inhibitors of human tyrosyl-DNA phosphodiesterase 1 (TDP1): qHTS in cells in absence of CPT | DT40 Tdp1-/- hTDP1 cells, no CPT, ATP luminescence, 48 h | Potency, µM (top dose mostly 46.2 µM), for inactives: top-dose activity change, negative = growth inhibition, most hits filed as inhibitors | hit rate 15% among 420,000 | AID 686978, 2013; note: potency is the fitted concentration of half-maximal effect; % is set by controls: 0 for no effect and ±100 for the full control effect; nearly all actives have a fitted effect of over 55% in size
#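 Cells were dispensed at 400 per well, compounds added by pin tool, plates incubated ≥48 hr at 37 °C, then CellTiter-Glo added for 30 min at room temperature before luminescence reading. Line: DT40 Tdp1-/- complemented with hTDP1; camptothecin omitted.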
# BCR signal inh: inhibitors of chronic active B-cell receptor signaling; ABC-DLBCL IkBa-CBG/CBR reporter, luminescence ratio, 4 h; Potency, µM (highest dose often 46.1 µM), without a hit: at the top dose activity change, negative = inhibition, hits mostly inhibitors; hit rate 0.05% among 340,000; AID 493014; active = well fitted inhibition curve with a large enough effect in the signal ratio, with a control signal flat, not every such curve was filed as active; inconclusive = small, poorly fitted or top-dose-only effect, or effect the other way, or a change in a side signal; the % refers to the signal ratio;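 note: potency is the fitted concentration of half-maximal effect; plate controls were basal doxycycline-induced cells for no effect and cells given 10 µM MG132 for full effect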
#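 Concentration-response series (up to 46 uM) were applied to TMD8 dual-reporter cells for 4 h at 37C with doxycycline. Green/red ratio, after filter-overlap correction, defined %Activity; red signal alone was normalised to basal cells and zero luminescence.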
# TDP1 cell CPT: DT40-hTDP1 cell growth loss with CPT; hit rate 12% among 420,000; Potency, µM (top dose mostly 46.2 µM), inactives show at the highest dose activity change, negative = growth inhibition, actives largely listed as inhibitors; chicken DT40 Tdp1-/-;hTDP1 cells + 20 nM CPT, ATP luminescence, 48 h; note: potency is the fitted concentration of half-maximal effect; % is set by controls: 0 for no effect and ±100 for the full control effect; nearly all actives have a fitted effect of over 55% in size
#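 Chicken DT40 Tdp1-/- cells complemented with human TDP1, 400 cells/well, exposed to compounds plus 20 nM camptothecin for at least 48 h at 37 C; viability read as ATP content by CellTiter-Glo luminescence.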
# MCF10A rereplic: DNA re-replication induction in MCF 10a cells; MCF 10A DNA re-replication, Hoechst nuclear intensity, 48 h; Potency, µM (top dose mostly 46.1 µM), for inactives: top-dose activity, positive = re-replication, most hits filed as activators; hit rate 2.9% among 350,000; AID 624296; note: potency is the fitted concentration of half-maximal effect; % of control where 0% means no effect; nearly all actives have a fitted effect of over 50% in size
# SW480 rereplic: DNA re-replication induction in SW480 cells | SW480 DNA re-replication, Hoechst DNA content imaging, 48 h | Potency, µM (series often up to 46.1 µM), inactives show at the top dose re-replication activation, most hits filed as activators | hit rate 1.8% among 340,000 | AID 624297; note: potency is the fitted concentration of half-maximal effect; % of control where 0% means no effect; nearly all actives have a fitted effect of over 55% in size
#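 Readout is total intensity of Hoechst-stained nuclei, excited at 405 nm and collected at 500-530 nm. Compound treatment lasted 48 hr at 37 C in 5% CO2 before staining.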
# IL-1B inflam inh: inflammasome signaling inhibition, IL-1 beta readout; THP-1 LPS/ATP IL-1B secretion, AlphaLISA, 16 h; stronger effect = lower value; activity change, % at 57.5 µM; hit rate 4.7% among 360,000; in the data active = activity change below about -50%; inconclusive = mostly about -30% to -49%; note: % is set by controls: 0 for no effect and ±100 for the full control effect
#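 Secreted IL-1B measured by AlphaLISA bead assay after 16 h compound exposure of THP-1 cells; compounds (final up to 57.5 uM) added 1 h before LPS (250 ng/mL) and ATP (1.25 mM) stimulation; lower signal means less secretion.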
# * = called active by the depositor; ? = inconclusive; . = no result shown; ! = repeats disagree; [ ] = remark or other dose. Unless noted, calls come from the whole dose curve; as a rule, active = well fitted curve in the direction sought with a large enough effect; inconclusive = small, poorly fitted or top-dose-only effect, or another doubt; inactive = no such curve, though single readings can be large; an effect the other way counts as inactive or inconclusive.
SMILES,DT40 TDP1 no CPT,BCR signal inh,TDP1 cell CPT,MCF10A rereplic,SW480 rereplic,IL-1B inflam inh
COc1ccc(OC)c(/C=C/c2ccc3cccc(O)c3n2)c1,.,11µM*,.,.,.,.
CCc1cc2ccccc2nc1SCC(=O)N1CCN(C(=O)c2ccco2)CC1,?,-4%,?,8%,-4%,?
Cc1ccc(-c2nnc(N3CCN(C(=O)c4cccs4)CC3)c3ccccc23)cc1,23µM*,0%,?,-1%,-3%,-8
CC(NC(=O)/C(C#N)=C1\N=C(NC(=O)c2cccs2)c2ccccc21)c1ccccc1 (configuration not stated),16µM*,1%,?,?,-20%,0
O=C(NCc1ccccc1)c1cccc2c(-c3ccc(F)c(F)c3)coc12,?,.,?,.,.,-18
COC(=O)c1[nH]c2ccccc2c1NC(=O)CN1CCCCCC1,?,0%,?,-3%,-2%,15
CCOc1ccc(NC(=O)CC2C(=O)N(c3ccc(C)cc3)C(=O)N2Cc2ccc(OC)cc2)cc1 (configuration not stated),23µM*,.,?,.,.,.
COc1cccc(N=c2oc3cc(O)ccc3cc2C(=O)NCC2CCCO2)c1 (configuration not stated),21µM*,?,?,?,5%,-87*
Cc1cccc2nc(-c3cccnc3)c(NCCC(C)C)n12,16µM*,1%,9.2µM*,21µM*,-2%,-82*
OCC1(Cc2ccccc2)CCN(Cc2cccc(F)c2F)CC1,?,0%,?,-1%,?,-12
NS(=O)(=O)c1ccc(NC(=O)CSc2nnc3n2CCCCC3)cc1,7%,-1%,13%,6%,-15%,7
c1ccc2c3c([nH]c2c1)C(C1CCCCC1)N(Cc1ncc[nH]1)CC3 (configuration not stated),?,?,?,0%,10%,-87*
CCOC(=O)c1c(N/N=C/c2ccncc2)n[nH]c1C,-22%,?,-6%,?,?,0
Cc1oc(-c2ccccc2)cc1C(=O)Nc1cccc2ccccc12,-18%,?,-26%,?,?,-66*
O=C(CNC(=O)C1CCCCC1)OCCOc1ccccc1,-20%,.,-2%,.,.,.
CC(=O)OC1CC2(C)/C(=N\O)CCC2C2CCc3cc(O)ccc3C12 (configuration not stated),3%,-28%,-9%,0%,-9%,61
Cc1ccc(NC(=O)NNC(=O)Cn2nc(-c3ccccc3)c(-c3ccccc3)c(C#N)c2=O)cc1,?,?,?,1.5µM*,2.9µM*,74
O=C(Nc1ccccc1N1CCCC1)c1ccccc1F,-22%,1%,?,-2%,3%,27
COC(=O)CN(C)C(=O)c1ccc(OC2CCN(S(=O)(=O)N(C)C)CC2)cc1,-2%,-7%,-1%,-1%,-5%,11
CN(C)CCN(C)Cc1ccccc1Sc1cccc2ccccc12,8.2µM*,?,9.2µM*,?,?,-105*
CC(=O)Nc1ccc(S(=O)(=O)Nc2ccccc2N2CCOCC2)cc1,-20%,2%,-29%,18%,-18%,23
Cc1nn(C(C)C(=O)c2cccc(Cl)c2)c(C)c1[N+](=O)[O-] (configuration not stated),-2%,-1%,13%,-2%,-11%,27
CC(=O)Nc1ccc(NS(=O)(=O)c2c(C(=O)N3CCC(C)CC3)c(C)n(C)c2C)cc1,-9%,.,-5%,.,.,.
Cn1c(C(=O)NC2CCCCCC2)cc2c(=O)n(C)c3ccccc3c21,16µM*,9%,15µM*,2%,-10%,-8
Cc1cccc(S(=O)(=O)c2cn(Cc3ccccc3)c3cc(N4CCCCC4C)c(F)cc3c2=O)c1 (configuration not stated),?,.,-58%,.,.,.
SMILES,DT40 TDP1 no CPT,BCR signal inh,TDP1 cell CPT,MCF10A rereplic,SW480 rereplic,IL-1B inflam inh
CCC(/C=C1\Sc2ccc(OC)cc2N1CCO)=C\c1sc2ccc(OC)cc2[n+]1CCO,5.2µM*,9%,3.3µM*,?,0%,-113*
O=C(Cc1ccccc1)Nc1ccc2oc(-c3cccnc3)nc2c1,-24%,5%,-21%,4%,-3%,23
Cc1ccccc1OCC(=O)Nc1ccc2[nH]c(=O)sc2c1,16µM*,.,?,.,.,.
N=c1c(C(=O)NCCc2ccccc2)cc2c(=O)n3ccccc3nc2n1CC1CCCO1 (configuration not stated),?,?,?,18µM*,2.6µM*,22
CC12CCC(=O)N1C(C(=O)NNC(=O)c1ccccc1Cl)CS2 (configuration not stated),-13%,0%,-1%,10%,-1%,2
O=C(O)c1ccc(NS(=O)(=O)c2ccc3c(c2)C2C=CCC2C(c2ccccc2F)N3)cc1 (configuration not stated),-6%,17%,7%,3%,-20%,21
Cc1cc(C)c(C(=O)c2ccccc2C(=O)O)c(C)c1,?,.,-7%,.,.,-1
CC(C)(C)c1ccc(C(=O)N2CCC(C(=O)c3ccccc3)CC2)cc1,21µM*,?,18µM*,18%,2%,-75*
CC(O)(c1cccnc1)c1nc(-c2cccc(C(F)(F)F)c2)cs1 (configuration not stated),15µM*,.,18µM*,.,.,-7
CCC(=O)/C=C1/Sc2ccc(OC)cc2N1CCO,?,0%,?,-5%,3%,0
CCN(CC)C(=O)Cn1cc(SCC(=O)NC2CCCCC2)c2ccccc21,-21%,.,-23%,.,.,-23
Oc1ccc(-c2nc3cnccn3c2Nc2ccc3c(c2)OCCO3)cc1,-8%,18µM*,2%,-1%,-13%,69
O=C(CNS(=O)(=O)c1ccccc1F)NNC(=O)c1ccc(Br)cc1,-4%,0%,?,3%,-1%,-2
